# Results reported in PMC7862700, “An all-to-all approach to the identification of sequence-specific readers for epigenetic DNA modifications on cytosine”.
# Assays:
# Test in all cases: DAPPL (digital affinity profiling via proximity ligation, sequencing); 10 mM Tris-HCl pH 7.5, 50 mM NaCl, 1 mM DTT, 4% glycerol, room temperature, 30 min; GST-TFs on glutathione beads, 16-mer random dsDNA library, 0.1% formaldehyde crosslink after washing; high values mean tight binding
# Settings in all cases: protein: recombinant; tags: N-terminal GST; dsDNA, one strand shown
# FLI1 = molecular target: T1, FLI1 (Homo sapiens, UniProt Q01543 1-452)
# T1 sequence: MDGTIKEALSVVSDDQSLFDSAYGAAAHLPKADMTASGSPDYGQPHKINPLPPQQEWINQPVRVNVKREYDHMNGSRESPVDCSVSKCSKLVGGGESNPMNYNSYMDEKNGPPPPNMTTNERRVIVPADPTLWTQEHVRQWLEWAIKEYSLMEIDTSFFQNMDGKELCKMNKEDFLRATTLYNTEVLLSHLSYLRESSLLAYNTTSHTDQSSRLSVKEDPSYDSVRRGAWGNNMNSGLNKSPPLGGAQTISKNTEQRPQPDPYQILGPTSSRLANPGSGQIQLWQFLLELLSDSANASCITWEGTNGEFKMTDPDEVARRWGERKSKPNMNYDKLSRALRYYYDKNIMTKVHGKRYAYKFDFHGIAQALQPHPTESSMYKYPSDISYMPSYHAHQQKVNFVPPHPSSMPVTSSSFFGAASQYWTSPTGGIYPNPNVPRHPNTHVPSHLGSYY
# Summary of the method: (§1)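 Pools were built from human transcription factors expressed in yeast as GST fusions, captured on glutathione beads and DNA-barcoded, along with a tag-only sample. Incubation with 200 nmole of a 16-mer random double-stranded DNA library lasted 30 min at room temperature in Tris/NaCl/DTT/glycerol buffer, and was followed by washing, 0.1% formaldehyde crosslinking, proximity ligation, PCR amplification and Illumina NextSeq500 sequencing. Binding signal is the quotient of each hexamer's read frequency for a factor and its frequency for the tag-only sample.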
# ELK1 = molecular target: T2, ELK1 (Homo sapiens, UniProt P19419 1-428)
# T2 sequence: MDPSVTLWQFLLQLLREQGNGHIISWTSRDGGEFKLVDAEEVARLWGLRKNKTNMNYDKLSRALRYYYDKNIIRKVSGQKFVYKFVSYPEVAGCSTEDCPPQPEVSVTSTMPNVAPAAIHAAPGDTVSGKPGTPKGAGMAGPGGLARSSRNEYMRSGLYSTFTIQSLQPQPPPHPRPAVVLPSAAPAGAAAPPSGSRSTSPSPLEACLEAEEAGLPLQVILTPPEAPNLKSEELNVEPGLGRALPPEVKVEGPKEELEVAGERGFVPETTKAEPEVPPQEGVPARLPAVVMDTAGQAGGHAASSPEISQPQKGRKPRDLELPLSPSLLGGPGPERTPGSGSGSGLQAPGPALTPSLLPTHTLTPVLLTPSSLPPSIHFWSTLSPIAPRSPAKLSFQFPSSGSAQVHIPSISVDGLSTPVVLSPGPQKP
# Summary of the method: as §1
# GABPA = molecular target: T3, GABPA (Homo sapiens, UniProt Q06546 1-454)
# T3 sequence: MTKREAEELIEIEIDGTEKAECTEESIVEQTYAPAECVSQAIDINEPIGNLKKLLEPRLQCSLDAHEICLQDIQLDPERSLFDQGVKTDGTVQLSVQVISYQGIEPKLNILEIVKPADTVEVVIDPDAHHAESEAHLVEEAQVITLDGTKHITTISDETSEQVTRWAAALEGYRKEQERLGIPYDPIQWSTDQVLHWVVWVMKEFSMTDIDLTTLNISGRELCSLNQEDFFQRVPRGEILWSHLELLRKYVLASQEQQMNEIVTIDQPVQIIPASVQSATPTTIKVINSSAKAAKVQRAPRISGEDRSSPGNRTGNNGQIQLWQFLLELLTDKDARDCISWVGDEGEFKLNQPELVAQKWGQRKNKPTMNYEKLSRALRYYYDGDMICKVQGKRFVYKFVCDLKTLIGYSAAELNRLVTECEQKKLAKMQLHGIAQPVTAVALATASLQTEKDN
# Summary of the method: as §1
# ERG = molecular target: T4, ERG (Homo sapiens, UniProt P11308 1-479)
# T4 sequence: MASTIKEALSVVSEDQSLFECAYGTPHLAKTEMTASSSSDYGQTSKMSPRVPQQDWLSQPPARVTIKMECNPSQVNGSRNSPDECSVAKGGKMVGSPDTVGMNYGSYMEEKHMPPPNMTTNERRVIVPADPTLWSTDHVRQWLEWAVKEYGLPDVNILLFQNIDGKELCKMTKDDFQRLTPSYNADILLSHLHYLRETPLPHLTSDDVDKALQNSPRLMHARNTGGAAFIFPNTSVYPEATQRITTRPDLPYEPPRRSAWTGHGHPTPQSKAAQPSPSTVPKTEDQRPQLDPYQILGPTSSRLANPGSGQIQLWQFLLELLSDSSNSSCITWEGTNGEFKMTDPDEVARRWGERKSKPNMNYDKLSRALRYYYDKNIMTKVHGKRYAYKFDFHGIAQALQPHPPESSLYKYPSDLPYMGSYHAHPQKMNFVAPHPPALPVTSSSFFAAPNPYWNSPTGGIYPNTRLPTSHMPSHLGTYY
# Summary of the method: as §1
# ELF1 = ELF1 (Homo sapiens, UniProt P32519 1-619)
# ELF1, sequence (P32519 whole entry): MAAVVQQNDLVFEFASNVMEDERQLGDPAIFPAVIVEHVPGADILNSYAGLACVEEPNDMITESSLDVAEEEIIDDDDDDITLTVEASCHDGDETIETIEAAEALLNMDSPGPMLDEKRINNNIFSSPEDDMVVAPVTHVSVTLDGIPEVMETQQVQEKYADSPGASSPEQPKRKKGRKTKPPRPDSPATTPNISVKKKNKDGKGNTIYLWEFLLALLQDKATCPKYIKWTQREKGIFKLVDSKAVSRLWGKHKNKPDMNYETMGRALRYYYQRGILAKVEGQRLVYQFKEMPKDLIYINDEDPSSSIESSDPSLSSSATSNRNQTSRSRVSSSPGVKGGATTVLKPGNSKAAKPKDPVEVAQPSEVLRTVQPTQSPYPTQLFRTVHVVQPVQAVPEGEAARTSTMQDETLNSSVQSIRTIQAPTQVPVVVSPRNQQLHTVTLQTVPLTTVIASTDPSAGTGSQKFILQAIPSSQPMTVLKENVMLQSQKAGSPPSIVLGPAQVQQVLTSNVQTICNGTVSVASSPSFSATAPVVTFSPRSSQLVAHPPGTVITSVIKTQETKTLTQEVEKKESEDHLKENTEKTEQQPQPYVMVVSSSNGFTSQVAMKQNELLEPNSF
# Summary of the method: as §1
# EHF = molecular target: T5, EHF (Homo sapiens, UniProt Q9NZC4 1-300)
# T5 sequence: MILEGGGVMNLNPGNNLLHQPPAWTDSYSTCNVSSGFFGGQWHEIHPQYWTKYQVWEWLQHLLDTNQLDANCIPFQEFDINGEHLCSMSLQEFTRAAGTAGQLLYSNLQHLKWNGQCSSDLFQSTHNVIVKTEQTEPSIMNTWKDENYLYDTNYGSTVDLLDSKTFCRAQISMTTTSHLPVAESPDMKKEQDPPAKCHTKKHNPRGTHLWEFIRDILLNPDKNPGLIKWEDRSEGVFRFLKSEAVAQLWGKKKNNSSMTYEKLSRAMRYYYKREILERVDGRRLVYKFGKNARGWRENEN
# Summary of the method: as §1
# SPI1 = SPI1 (Homo sapiens, UniProt P17947 1-270)
# Summary of the method: as §1
# SPIB = SPIB (Homo sapiens, UniProt Q01892 1-262)
# SPIB, sequence (Q01892 whole entry): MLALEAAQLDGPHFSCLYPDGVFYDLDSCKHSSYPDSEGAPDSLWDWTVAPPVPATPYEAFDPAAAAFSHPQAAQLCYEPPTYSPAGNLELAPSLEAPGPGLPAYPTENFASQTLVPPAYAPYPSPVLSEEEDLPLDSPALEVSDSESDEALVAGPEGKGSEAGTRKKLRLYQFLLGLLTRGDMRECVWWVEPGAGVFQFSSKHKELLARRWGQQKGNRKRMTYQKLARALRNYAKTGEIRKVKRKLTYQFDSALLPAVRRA
# Summary of the method: as §1
# FEV = molecular target: T6, FEV (Homo sapiens, UniProt Q99581 1-238)
# T6 sequence: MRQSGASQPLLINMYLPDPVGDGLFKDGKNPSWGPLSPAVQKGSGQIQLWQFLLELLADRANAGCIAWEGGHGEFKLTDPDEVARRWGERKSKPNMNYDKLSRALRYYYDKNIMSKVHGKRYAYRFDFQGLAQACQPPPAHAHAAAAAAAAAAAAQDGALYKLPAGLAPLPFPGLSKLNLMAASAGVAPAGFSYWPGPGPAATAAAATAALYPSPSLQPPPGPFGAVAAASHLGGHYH
# Summary of the method: as §1
# ETV5 = ETV5 (Homo sapiens, UniProt P41161 1-510)
# ETV5, sequence (P41161 whole entry): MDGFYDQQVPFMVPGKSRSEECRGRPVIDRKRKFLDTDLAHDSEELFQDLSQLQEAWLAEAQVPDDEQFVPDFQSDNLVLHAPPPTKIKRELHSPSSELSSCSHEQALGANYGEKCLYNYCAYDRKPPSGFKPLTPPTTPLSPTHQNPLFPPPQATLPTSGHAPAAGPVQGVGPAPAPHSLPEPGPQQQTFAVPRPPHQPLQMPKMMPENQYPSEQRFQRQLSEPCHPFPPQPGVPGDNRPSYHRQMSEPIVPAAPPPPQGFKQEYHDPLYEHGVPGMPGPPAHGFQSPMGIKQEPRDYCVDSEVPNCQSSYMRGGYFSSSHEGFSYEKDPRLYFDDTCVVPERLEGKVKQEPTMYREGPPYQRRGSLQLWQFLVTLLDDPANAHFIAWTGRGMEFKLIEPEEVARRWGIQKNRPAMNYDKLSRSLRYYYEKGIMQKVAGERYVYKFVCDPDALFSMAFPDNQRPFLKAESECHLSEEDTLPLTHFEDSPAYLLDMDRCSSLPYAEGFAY
# Summary of the method: as §1
sequence,measurement,setting,value
CGTCGC,binding signal,FLI1,"1.31 fold enrichment (6-mer frequency, TF over GST control)"
same,binding signal,ELK1,"1.2 fold enrichment (6-mer frequency, TF over GST control)"
same,binding signal,GABPA,"1.24 fold enrichment (6-mer frequency, TF over GST control)"
same,binding signal,ERG,"1.19 fold enrichment (6-mer frequency, TF over GST control)"
same,binding signal,ELF1,"1.21 fold enrichment (6-mer frequency, TF over GST control)"
same,binding signal,EHF,"1.14 fold enrichment (6-mer frequency, TF over GST control)"
same,binding signal,SPI1,"1.21 fold enrichment (6-mer frequency, TF over GST control)"
same,binding signal,SPIB,"1.25 fold enrichment (6-mer frequency, TF over GST control)"
same,binding signal,FEV,"1.14 fold enrichment (6-mer frequency, TF over GST control)"
same,binding signal,ETV5,"1.12 fold enrichment (6-mer frequency, TF over GST control)"
